# IL-2 act = activators of IL-2; IL-2 activation reporter assay, cell-based qHTS; stimulated with anti-CD3/CD4/CD28 beads; in transgenic mouse T cells; activation, % (series mostly up to about 46 µM); hit rate 0.065% among 360,000; AID 652025; in the data active = activation above about 50%; inconclusive = mostly about 30% to 49%; also: 0% is about no effect
#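 First, unstimulated transgenic mouse T cells were exposed to compound for 60 min. Next, anti-CD3/anti-CD4-coated beads with anti-CD28 were added. Finally, after 18 h at 37 degrees C, EGFP and DsRed were imaged.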
# CBFb-RUNX1 inh = CBF-beta/RUNX1 interaction disruption; AlphaScreen CBFb-His/RUNX1-biotin binding, biochemical; Potency, µM (titrated, usually from 59.8 µM), inactives show at the highest dose activity, negative = inhibition, usual class: inhibitors; 230,000 tested, under 10 active; AID 1477; also: % of control where 0% means no effect
#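 Inhibition was taken as any reduction in AlphaScreen signal from the CBF-beta–RUNX1 pair (His and biotin tags, 30 nM each), measured after compound (15 min) and bead (90 min) incubations at room temperature.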
# TRHR agonist = agonists of human TRH receptor | TRHR cells, calcium flux fluo-8, FDSS agonist mode | activation, % at 2 µM | hit rate 0.18% among 360,000 | P34981; in the data active = activation above about 30%; also: 0% is about no effect
# Target sequence (P34981 whole entry, looked up): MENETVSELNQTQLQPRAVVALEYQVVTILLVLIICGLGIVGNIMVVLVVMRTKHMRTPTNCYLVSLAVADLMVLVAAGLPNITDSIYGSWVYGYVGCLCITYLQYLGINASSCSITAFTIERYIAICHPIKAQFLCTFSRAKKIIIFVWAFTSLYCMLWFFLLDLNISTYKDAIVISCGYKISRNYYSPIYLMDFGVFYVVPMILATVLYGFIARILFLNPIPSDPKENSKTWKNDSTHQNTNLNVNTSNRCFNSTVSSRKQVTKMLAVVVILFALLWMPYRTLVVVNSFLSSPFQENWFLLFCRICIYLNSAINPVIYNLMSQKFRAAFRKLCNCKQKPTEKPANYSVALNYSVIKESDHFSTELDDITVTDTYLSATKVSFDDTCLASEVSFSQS
#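 Steps: seed TRHR cells overnight; add fluo-8 no-wash Ca dye, RT 30 min–1.5 h; record 10 s baseline; pin-transfer compounds; monitor fluorescence 1 cycle/s for the agonist window. Calcium increases flag candidate agonists.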
# MBNL1-CUG inh = MBNL1-poly(CUG) RNA binding inhibition; TR-FRET MBNL1-His/biotin-(CUG)12 binding, 665/545 ratio; Potency, µM (top dose mostly 57.5 µM), inactives show at the top dose activity change, negative = inhibition, actives largely listed as inhibitors; hit rate 0.036% among 280,000; active = well fitted inhibition curve with a large enough effect in the signal ratio, with a control signal flat, not every such curve was filed as active; inconclusive = small, poorly fitted or top-dose-only effect, or effect the other way, or a change in a side signal; inactive = no such curve, though single readings can be large or run the other way; the % refers to the signal ratio; also: potency is read from the fitted curve at half-maximal effect; % is scaled to controls: 0 for no effect and ±100 for the full control effect
#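 MBNL1-His + Biotin-(CUG)12, cpd titration 92 nM–58 uM; Tb anti-His Ab 0.055 ng/ul, SA-XL665 5 nM (final); 60 min RT; ratiometric 665/545 nm, Ex 340 nm; normalized to buffer and full-complex controls.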
# Epigenetic derep = epigenetic control regulation, reporter derepression; murine LDR cells, GFP reporter derepression, 30 h; Potency, µM (top dose mostly 53.9 µM), for the others: top-dose GFP activation, actives largely listed as activators; hit rate 0.2% among 280,000; also: potency is read from the fitted curve at half-maximal effect; % of control where 0% means no effect; nearly all actives have a fitted effect of over 60% in size
#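 In this reporter-derepression format, murine cells bearing a silenced integrated CMV-GFP locus incubate with test compound (30 h, 37 C), then are washed and imaged; fluorescent objects of 20–120 um count as induced cells.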
# TRHR enhancer = allosteric enhancers of human TRH receptor | enhancement, % at 2 µM | P34981 | hit rate 0.66% among 360,000 | TRHR cells, fluo-8 calcium fluorescence, EC20 TRH enhancement; in the data active = enhancement above about 30%; also: 0% is about no effect
#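 TRHR-expressing cells loaded with fluo-8 calcium dye were read kinetically (ex 480/em 530) during compound addition, then stimulated with an EC20 of TRH (10 nM final). Enhancement of the Gq-mediated intracellular calcium response was scored.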
# * = called active by the depositor; ? = inconclusive; · = no result given; ! = repeats disagree; [ ] = another dose, or the depositor's remark. Only some compounds are listed: those with a hit (about 0.88% of all), similar ones and a draw of the others. Unless noted, calls follow the shape of the dose curve; as a rule, active = well fitted curve in the direction sought with a large enough effect; inconclusive = small, poorly fitted or top-dose-only effect, or another doubt; inactive = no such curve, though single readings can be large; an effect the other way counts as inactive or inconclusive.
SMILES,IL-2 act,CBFb-RUNX1 inh,TRHR agonist,MBNL1-CUG inh,Epigenetic derep,TRHR enhancer
Cc1cccnc1NC(=O)CCNS(=O)(=O)c1ccc2c(c1)c(=O)n(C)c(=O)n2C,-3,0%,0,-15%,-1%,35*
N#C/C(=C\c1ccc(N2CCOCC2)o1)C(=O)NC1CCCCC1,2,0%,26,?,4%,1
COc1ccc2c(c1)C(c1ccccc1C)CC(=O)O2 (stereo unspecified),·,-12%[89.1 µM],·,·,-2%[96.6 µM],·
Cc1ccc(C)c(S(=O)(=O)Nc2nc3ccc(S(N)(=O)=O)cc3s2)c1,4,-6%,0,-8%,0%,41*
CCN(c1ccc(N=Cc2c(O)n(Cc3ccc(OC)cc3)c(=O)c3ccccc23)cc1)C(C)C,19,?,0,·,2µM*,9
Cc1ccc2nc(/C(C#N)=C/c3ccc(-c4ccccc4C(=O)O)o3)[nH]c2c1,?,·,70*,?,·,1
Cn1nc(-c2ccccc2)c2nc3ccccc3nc21,0,6%,55*,1%,7%,1
C/C(=N\Nc1ccc(Cl)c(C(=O)O)c1)c1ccccn1,-3,8%,1,-5%,-1%,-7
O=S(=O)(c1ccc2c(c1)OCCO2)N1CCN(S(=O)(=O)c2ccc(Cl)cc2F)CC1,·,·,0,·,·,0
CCCC(=O)c1c[nH]c(C(=O)N2CCOCC2)c1,-1,-2%,1,-6%,3%[10.1 µM],36*
Cc1ccc(S(=O)(=O)Nc2nc3ccc(S(C)(=O)=O)cc3s2)cc1,-2,-2%,0,-10%,0%,1
CC1(C(=O)NC2CCCCC2)Cc2ccccc2C(=O)N1Cc1ccc(Cl)cc1 (stereo unspecified),·,·,2,·,0%,-8
CN1CCN(Cc2cc(Cl)c3cccnc3c2OC(=O)c2cccs2)CC1,-1,-21%,1,?,3.5µM*,-2
CC(=O)c1cc(NC(=O)c2ccc(Cl)cc2)c(=O)oc1/C=C/N(C)C,0,-7%,39*,19%,15%,-3
Cc1c2cnn(CC(=O)NCCc3ccccc3)c(=O)c2c(C)n1Cc1ccccc1Cl,·,·,-2,·,-1%,3
COc1ccc(-c2cc3ccc(OCC(N)=O)cc3oc2=O)cc1OC,1,·,1,?,·,3
O=C(O)c1ccc(-c2ccc(/C=N/Nc3ccc([N+](=O)[O-])cc3)o2)cc1,10,-17%,123*,?,?,36*
Cc1ccc(CNC(=O)c2ccc(-n3c(C)cc4c3CCCC4)cc2)cc1,·,·,0,·,?,31*
CCOC(=O)c1c(NC(=O)C2c3ccccc3Oc3ccccc32)sc(C(=O)N(CC)CC)c1C,-1,-2%,1,43%,0%,6
Cc1c(F)cccc1NC(=O)CCCCCC1NC(=O)NC1C (stereo unspecified),0,·,1,0.28µM*,-2%,-1
CCOC(=O)Cn1c(=O)n(-c2ccccc2OC)c2nc(-c3ccccc3C)nc(C(N)=O)c21,·,·,0,·,-2%,-7
COc1ccccc1C(=O)N1c2ccccc2C(C)(c2ccc(Cl)cc2)CC1(C)C (stereo unspecified),·,·,1,·,-2%,-12
O=C[C@@H]1CCCN1C(=O)[C@@H]1CCCN1C(=O)OCc1ccccc1,·,3%,·,·,0%,·
CCCC[C@@H](C=O)NC(=O)[C@H](CC(C)C)NC(=O)[C@H](CC(C)C)NC(C)=O,·,21%,·,·,11µM*,·
Cc1cccc(C2NC(=O)c3ccccc3O2)c1 (stereo unspecified),1,·,0,-10%,·,-2
SMILES,IL-2 act,CBFb-RUNX1 inh,TRHR agonist,MBNL1-CUG inh,Epigenetic derep,TRHR enhancer
S=c1[nH]nc(-c2n[nH]c3c2CCC3)n1/N=C/C=C/c1ccco1,4,?,-1,·,0%,39*
CCCOc1ccc(CNC(=O)CCCN2C(=O)CSc3c2c(C)nn3-c2ccccc2)cc1,·,·,0,·,3%,-4
O=C(COC(=O)C1CCCN1C(=O)c1cccs1)c1ccccc1 (stereo unspecified),1,4%,0,-13%,-6%,0
O=C(OCc1cc(=O)n2nc(-c3cccs3)sc2n1)c1cccc(F)c1,·,·,0,·,4%,-4
O=C(NCc1nnc(-c2cc3ccccc3[nH]2)o1)c1ccccc1,·,·,0,·,·,-5
Cn1cc(C2=C(c3ccc(Cl)cc3Cl)C(=O)NC2=O)c2ccccc21,5,-2%,48*,?,14µM*,5
O=C(Nc1nnc2n1CCS2)c1ccccc1C(F)(F)F,·,·,0,·,1%,1
O=C(Nc1cc2c3c(c1)CC(=O)N3CCC2)c1ccc(Br)cc1,-4,·,-1,·,·,3
Cc1cccn2c(=O)c3cc(C(=O)NC4CCCCC4)c(=N)n(Cc4ccc(F)cc4)c3nc12,154*,·,-1,-2%,·,-6
Cc1nnnn1/C(=C\c1ccccc1)C(=O)OCC(=O)NC(C)(C)C,0,-1%,0,-13%,0%,33*
CN1C(=O)Cc2cc([S+](=O)([O-])N3CCN([S+](=O)([O-])c4c(F)cccc4F)CC3)ccc21,·,·,1,·,·,-2
CN1C(=O)/C(=C\c2ccc(N(C)C)cc2)OC1=S,?,·,203*,23%,·,8
C#CCOCCOCCOCCNc1nc(N2CCN(C(=O)[C@H]([C@@H](C)CC)n3cc([C@@H](N)CC(C)C)nn3)CC2)nc(N2CCN(C(=O)[C@H](CCCCN)n3cc([C@@H](N)CC(C)C)nn3)CC2)n1,0,14%,0,-14%,-1%,38*
O=C(NC1CCCN(Cc2ccc(Cl)cc2)C1)c1ccnc(Cl)c1 (stereo unspecified),-1,·,-2,-13%,·,32*
CCOC(=O)c1ccc(NC(=O)CSc2nnc(CNC(=O)c3ccc(OC)cc3)n2CC)cc1,·,·,1,·,-1%,2
COC(=O)c1nnn(CC(=O)NC(=O)Nc2cccc(C)c2C)c1C(=O)OC,-1,-3%,2,-4%,-3%,1
O=C(Nc1cc([N+](=O)[O-])ccc1O)c1ccc2c(c1)C(=O)N(Cc1ccco1)C2=O,-3,·,0,2%,·,39*
CCCCNc1ccc2c3c(cccc13)C(=O)N(CCCC)C2=O,10,?,286*,20%,3.2µM*,-14
Cc1cccc(Cn2ncc3c4sc(C)cc4n(C)c3c2=O)c1,·,·,0,·,·,8
CN(C)CCCN(C(=O)c1cccc(N2C(=O)CCC2=O)c1)c1nc2cc3c(cc2s1)OCO3,1,4%,0,-8%,-5%,32*
COc1ccccc1CNC(=O)C1CCCN(S(C)(=O)=O)C1 (stereo unspecified),-1,-3%,0,12%,-1%,-5

# Compound activity: PubChem BioAssay, National Center for Advancing Translational Sciences (NCATS)
